Drawing on article PMC7862700, “An all-to-all approach to the identification of sequence-specific readers for epigenetic DNA modifications on cytosine”, this text covers binding signal for one sequence.

What all share (test): DAPPL (digital affinity profiling via proximity ligation, sequencing); 10 mM Tris-HCl pH 7.5, 50 mM NaCl, 1 mM DTT, 4% glycerol, room temperature, 30 min; GST-TFs on glutathione beads, 16-mer random dsDNA library, 0.1% formaldehyde crosslink after washing; high values mean tight binding
Holding throughout (conditions): protein: recombinant; tags: N-terminal GST; dsDNA, one strand shown

One assay has as its target T1, FLI1 (Homo sapiens, UniProt Q01543 1-452).
T1 sequence: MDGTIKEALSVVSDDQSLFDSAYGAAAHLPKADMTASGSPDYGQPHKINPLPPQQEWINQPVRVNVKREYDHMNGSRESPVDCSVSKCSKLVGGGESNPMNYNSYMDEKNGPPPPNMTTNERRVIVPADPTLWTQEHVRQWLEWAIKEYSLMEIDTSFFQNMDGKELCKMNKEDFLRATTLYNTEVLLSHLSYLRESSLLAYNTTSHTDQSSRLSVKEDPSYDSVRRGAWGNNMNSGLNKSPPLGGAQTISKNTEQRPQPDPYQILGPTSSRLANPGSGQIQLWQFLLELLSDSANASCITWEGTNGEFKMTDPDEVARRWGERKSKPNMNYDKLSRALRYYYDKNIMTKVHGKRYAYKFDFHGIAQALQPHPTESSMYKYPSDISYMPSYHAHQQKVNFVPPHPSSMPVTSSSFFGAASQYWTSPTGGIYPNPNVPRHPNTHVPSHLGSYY
An outline of the steps: (§1)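 Pools of DNA-barcoded human transcription factors, expressed in yeast as GST fusions on glutathione beads and combined with a tag-only sample, were incubated with 200 nmole of a 16-mer random double-stranded DNA library. Incubation took 30 min at room temperature in Tris/NaCl/DTT/glycerol buffer and was followed by washing, 0.1% formaldehyde crosslinking, proximity ligation (BsaI/T4 ligase, 1 h, 37 °C), PCR amplification and sequencing on an Illumina NextSeq500. Binding signal is the ratio of a hexamer's read frequency for a factor to its frequency for the tag-only sample.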

The next assay deals with T2, GABPA (Homo sapiens, UniProt Q06546 1-454).
T2 sequence: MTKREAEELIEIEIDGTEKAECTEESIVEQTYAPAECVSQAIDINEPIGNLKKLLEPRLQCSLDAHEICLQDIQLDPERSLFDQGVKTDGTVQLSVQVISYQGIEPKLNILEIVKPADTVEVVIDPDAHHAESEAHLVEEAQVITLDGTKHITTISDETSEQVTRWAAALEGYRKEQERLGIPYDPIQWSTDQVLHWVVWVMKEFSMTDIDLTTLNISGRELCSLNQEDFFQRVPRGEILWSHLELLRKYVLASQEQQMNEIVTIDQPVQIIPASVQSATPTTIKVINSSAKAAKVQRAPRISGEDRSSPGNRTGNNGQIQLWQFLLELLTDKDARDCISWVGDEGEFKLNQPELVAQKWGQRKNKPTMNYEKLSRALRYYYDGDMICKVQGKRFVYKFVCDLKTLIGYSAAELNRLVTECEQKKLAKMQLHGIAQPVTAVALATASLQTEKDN
In short, it runs like this: as §1

A further assay deals with T3, ERG (Homo sapiens, UniProt P11308 1-479).
T3 sequence: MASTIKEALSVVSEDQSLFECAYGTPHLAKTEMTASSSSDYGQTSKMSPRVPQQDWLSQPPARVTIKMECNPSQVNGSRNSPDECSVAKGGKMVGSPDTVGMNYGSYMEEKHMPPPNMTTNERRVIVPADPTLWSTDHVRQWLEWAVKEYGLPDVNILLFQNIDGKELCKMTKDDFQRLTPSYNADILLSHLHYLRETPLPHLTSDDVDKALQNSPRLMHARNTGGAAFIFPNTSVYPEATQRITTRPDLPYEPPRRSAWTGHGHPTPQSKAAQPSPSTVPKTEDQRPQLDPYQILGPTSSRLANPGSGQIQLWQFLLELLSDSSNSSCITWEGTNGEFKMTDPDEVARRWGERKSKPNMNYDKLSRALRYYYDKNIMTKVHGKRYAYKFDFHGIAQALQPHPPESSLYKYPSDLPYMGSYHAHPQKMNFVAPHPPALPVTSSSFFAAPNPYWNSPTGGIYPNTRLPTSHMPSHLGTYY
In short, it runs like this: as §1

For the next assay, the target named is ELF1 (Homo sapiens, UniProt P32519 1-619). An outline of the steps: as §1
ELF1, sequence (P32519 whole entry): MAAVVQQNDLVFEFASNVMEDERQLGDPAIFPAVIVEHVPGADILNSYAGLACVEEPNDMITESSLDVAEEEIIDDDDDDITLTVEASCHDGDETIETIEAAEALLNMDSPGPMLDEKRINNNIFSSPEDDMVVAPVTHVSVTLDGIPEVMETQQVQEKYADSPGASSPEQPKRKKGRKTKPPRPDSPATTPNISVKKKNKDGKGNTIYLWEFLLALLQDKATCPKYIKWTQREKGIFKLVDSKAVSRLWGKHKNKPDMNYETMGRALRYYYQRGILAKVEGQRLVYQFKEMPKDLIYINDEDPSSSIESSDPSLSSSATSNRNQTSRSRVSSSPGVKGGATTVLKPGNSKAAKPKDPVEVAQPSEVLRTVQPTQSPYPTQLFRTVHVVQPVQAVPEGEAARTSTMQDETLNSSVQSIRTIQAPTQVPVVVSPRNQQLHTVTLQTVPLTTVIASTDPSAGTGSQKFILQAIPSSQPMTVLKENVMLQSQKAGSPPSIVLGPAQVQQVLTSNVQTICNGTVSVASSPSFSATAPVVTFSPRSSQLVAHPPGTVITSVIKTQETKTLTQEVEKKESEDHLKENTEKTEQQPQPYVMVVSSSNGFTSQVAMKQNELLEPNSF
The target of the next assay is T4, EHF (Homo sapiens, UniProt Q9NZC4 1-300).
T4 sequence: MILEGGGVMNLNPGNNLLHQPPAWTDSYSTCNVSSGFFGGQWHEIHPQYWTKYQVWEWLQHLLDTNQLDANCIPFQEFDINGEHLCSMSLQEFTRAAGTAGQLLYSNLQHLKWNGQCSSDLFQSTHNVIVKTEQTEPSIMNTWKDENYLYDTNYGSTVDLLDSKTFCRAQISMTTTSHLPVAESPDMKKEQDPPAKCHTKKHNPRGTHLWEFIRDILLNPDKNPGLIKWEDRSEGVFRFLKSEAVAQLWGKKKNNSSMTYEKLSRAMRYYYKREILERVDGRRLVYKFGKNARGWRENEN
An outline of the steps:
as §1

For another assay, the target named is SPI1 (Homo sapiens, UniProt P17947 1-270). In short, it runs like this: as §1
The target of the next assay is SPIB (Homo sapiens, UniProt Q01892 1-262). In short, it runs like this: as §1
SPIB, sequence (Q01892 whole entry): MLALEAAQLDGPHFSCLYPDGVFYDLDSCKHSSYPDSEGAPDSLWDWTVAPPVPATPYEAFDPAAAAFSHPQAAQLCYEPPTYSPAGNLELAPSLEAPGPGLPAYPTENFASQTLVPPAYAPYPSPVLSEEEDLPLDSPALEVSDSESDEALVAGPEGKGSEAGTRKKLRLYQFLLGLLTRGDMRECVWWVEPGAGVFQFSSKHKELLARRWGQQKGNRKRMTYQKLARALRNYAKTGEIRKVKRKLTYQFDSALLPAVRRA
The next assay addresses T5, FEV (Homo sapiens, UniProt Q99581 1-238).
T5 sequence: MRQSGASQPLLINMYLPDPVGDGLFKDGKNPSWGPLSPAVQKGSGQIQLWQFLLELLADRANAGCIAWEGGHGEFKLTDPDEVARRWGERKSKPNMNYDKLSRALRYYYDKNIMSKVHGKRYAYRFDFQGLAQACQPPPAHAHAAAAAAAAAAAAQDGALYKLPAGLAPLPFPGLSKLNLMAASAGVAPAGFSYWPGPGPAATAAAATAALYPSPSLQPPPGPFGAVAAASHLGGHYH
In short, it runs like this:
as §1

A further assay has as its target ETV5 (Homo sapiens, UniProt P41161 1-510). An outline of the steps:
as §1

The target of a further assay is T6, SPIC (Homo sapiens, UniProt Q8N5J4 1-248).
T6 sequence: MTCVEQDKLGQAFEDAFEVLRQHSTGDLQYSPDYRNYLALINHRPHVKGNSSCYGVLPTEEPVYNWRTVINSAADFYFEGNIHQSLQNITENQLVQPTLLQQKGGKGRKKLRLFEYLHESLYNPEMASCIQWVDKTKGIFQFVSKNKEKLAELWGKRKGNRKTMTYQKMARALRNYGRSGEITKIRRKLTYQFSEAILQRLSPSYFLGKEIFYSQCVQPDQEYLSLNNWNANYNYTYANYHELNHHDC
An outline of the steps: as §1

The next assay has as its target ELF4 (Homo sapiens, UniProt Q99607 1-663). In short, it runs like this: as §1
Another assay addresses ETV1 (Homo sapiens, UniProt P50549 1-477). In short, it runs like this:
as §1

A further assay concerns the target T7, ERF (Homo sapiens, UniProt P50548 1-548).
T7 sequence: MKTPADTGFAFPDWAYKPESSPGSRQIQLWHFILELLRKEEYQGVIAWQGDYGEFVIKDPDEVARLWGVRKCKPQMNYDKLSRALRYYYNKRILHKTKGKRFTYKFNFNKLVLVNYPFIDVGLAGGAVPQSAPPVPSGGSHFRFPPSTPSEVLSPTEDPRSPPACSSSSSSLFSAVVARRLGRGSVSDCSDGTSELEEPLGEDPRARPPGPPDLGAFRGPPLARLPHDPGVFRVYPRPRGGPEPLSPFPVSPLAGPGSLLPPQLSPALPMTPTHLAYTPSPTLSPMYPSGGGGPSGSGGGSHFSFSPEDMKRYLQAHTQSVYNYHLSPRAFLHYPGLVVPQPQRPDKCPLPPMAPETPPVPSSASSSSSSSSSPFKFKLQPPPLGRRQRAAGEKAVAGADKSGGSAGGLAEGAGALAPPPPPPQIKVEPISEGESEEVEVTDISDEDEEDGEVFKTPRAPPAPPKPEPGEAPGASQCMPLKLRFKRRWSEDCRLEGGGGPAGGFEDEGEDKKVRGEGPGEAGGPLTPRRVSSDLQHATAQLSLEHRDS
In short, it runs like this:
as §1

A further assay has as its target T8, ETS2 (Homo sapiens, UniProt P15036 1-469).
T8 sequence: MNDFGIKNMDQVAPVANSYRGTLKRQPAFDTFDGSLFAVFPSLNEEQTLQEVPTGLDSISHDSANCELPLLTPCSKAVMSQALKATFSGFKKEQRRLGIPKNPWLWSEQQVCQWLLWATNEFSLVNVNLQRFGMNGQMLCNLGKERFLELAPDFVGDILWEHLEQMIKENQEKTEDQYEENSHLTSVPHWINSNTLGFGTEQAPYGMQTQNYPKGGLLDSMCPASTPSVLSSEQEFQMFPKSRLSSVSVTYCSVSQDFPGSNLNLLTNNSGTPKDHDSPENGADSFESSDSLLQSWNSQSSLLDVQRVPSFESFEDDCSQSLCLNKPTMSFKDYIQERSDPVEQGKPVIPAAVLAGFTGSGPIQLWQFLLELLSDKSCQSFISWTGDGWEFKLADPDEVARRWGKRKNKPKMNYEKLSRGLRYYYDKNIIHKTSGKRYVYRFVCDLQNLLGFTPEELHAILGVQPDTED
An outline of the steps:
as §1

In the next assay the target is T9, SPDEF (Homo sapiens, UniProt O95238 1-335).
T9 sequence: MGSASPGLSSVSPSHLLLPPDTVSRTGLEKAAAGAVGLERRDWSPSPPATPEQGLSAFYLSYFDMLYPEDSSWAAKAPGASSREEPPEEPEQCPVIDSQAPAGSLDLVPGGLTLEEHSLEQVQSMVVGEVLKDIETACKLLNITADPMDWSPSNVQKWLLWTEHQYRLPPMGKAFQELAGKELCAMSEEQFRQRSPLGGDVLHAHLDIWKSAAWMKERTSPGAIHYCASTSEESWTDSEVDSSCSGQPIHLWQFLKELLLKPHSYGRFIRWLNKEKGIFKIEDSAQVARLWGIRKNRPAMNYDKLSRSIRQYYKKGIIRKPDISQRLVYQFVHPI
In short, it runs like this: as §1

For another assay, the target named is T10, ELF5 (Homo sapiens, UniProt Q9UKW6-2 1-255).
T10 sequence: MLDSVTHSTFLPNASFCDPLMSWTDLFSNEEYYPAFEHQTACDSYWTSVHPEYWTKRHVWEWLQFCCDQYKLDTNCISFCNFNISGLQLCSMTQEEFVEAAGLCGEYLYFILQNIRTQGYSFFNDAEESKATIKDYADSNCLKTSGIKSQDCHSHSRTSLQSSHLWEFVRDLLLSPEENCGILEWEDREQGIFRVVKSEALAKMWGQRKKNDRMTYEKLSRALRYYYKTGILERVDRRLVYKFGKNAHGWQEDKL
An outline of the steps: as §1

A further assay concerns the target T11, ETV3 (Homo sapiens, UniProt P41162-2 1-143).
T11 sequence: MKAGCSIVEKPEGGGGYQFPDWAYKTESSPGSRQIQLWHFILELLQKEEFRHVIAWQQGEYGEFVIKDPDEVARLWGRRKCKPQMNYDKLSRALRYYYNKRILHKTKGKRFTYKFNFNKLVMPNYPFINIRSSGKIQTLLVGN
An outline of the steps:
as §1

The target in the next assay is ETV6 (Homo sapiens, UniProt P41212 1-452). An outline of the steps: as §1
ETV6, sequence (P41212 whole entry): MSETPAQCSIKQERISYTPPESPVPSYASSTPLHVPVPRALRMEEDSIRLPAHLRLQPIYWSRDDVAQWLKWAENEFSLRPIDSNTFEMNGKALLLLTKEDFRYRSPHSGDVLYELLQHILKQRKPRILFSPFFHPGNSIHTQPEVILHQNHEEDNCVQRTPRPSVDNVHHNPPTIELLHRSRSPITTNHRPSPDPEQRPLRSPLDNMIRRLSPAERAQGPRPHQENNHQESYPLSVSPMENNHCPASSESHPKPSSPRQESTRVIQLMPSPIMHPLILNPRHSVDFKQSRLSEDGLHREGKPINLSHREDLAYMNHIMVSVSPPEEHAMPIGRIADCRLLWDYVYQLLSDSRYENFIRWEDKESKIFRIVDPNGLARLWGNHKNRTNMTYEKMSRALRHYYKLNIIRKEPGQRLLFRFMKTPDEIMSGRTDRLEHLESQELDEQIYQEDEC

ETV5, sequence (P41161 whole entry): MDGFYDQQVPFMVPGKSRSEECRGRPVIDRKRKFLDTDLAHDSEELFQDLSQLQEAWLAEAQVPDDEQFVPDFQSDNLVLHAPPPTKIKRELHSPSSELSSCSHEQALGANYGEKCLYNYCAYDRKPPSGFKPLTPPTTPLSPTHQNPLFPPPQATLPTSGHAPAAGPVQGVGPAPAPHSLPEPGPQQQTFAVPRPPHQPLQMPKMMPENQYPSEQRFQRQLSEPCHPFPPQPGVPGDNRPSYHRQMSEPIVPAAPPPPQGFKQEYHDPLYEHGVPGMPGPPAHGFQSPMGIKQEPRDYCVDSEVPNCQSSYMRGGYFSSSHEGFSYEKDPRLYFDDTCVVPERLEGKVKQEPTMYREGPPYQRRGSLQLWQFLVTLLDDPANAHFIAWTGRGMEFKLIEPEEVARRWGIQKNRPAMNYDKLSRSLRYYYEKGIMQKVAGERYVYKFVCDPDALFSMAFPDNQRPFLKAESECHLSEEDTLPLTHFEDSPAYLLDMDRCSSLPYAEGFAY
ETV1, sequence (P50549 whole entry): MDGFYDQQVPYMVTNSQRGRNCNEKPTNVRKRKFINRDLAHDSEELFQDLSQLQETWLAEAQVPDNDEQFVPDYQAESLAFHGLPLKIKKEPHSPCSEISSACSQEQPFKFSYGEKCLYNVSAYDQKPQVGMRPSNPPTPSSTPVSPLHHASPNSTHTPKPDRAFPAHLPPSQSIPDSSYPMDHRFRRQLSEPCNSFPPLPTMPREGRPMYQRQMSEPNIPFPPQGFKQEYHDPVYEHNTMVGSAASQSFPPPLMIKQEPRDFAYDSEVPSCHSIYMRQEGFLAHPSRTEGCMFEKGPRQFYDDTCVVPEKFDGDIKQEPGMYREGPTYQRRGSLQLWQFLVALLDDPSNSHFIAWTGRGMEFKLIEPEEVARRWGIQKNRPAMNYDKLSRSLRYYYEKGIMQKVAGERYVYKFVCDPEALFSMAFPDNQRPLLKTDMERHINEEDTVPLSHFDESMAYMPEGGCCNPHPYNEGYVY
ELF4, sequence (Q99607 whole entry): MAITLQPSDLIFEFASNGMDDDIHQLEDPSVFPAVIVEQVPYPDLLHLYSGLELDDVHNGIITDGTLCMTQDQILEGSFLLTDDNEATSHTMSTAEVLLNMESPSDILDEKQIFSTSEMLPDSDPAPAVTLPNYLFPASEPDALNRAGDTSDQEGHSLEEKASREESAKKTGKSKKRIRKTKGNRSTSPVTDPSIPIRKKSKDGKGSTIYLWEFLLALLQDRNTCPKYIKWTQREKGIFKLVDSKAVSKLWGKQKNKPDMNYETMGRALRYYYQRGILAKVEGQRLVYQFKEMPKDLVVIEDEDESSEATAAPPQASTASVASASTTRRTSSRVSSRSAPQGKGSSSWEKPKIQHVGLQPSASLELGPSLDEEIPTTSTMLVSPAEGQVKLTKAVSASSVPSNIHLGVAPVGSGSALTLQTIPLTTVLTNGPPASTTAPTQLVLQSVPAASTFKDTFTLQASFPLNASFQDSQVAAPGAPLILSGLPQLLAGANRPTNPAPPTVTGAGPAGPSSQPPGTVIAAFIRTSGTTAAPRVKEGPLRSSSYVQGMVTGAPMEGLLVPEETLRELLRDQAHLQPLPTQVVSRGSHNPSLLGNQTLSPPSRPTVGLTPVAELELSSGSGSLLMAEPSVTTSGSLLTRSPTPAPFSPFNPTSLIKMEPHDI

For CGCTAT, the binding signal in the assay with FLI1 is 1.13 fold enrichment (6-mer frequency, TF over GST control); in the assay with GABPA, 1.07 fold enrichment (6-mer frequency, TF over GST control); in the assay with ERG, 1.09 fold enrichment (6-mer frequency, TF over GST control); with ELF1, 1.09 fold enrichment (6-mer frequency, TF over GST control); with EHF it was 1.06 fold enrichment (6-mer frequency, TF over GST control); with SPI1, 1.11 fold enrichment (6-mer frequency, TF over GST control). Moreover, the binding signal with SPIB is 1.12 fold enrichment (6-mer frequency, TF over GST control); with FEV, 1.04 fold enrichment (6-mer frequency, TF over GST control); with ETV5, 1.1 fold enrichment (6-mer frequency, TF over GST control); with SPIC it was 1.01 fold enrichment (6-mer frequency, TF over GST control); in the assay with ELF4, 1.15 fold enrichment (6-mer frequency, TF over GST control); with ETV1 it was 1.09 fold enrichment (6-mer frequency, TF over GST control). In addition, the binding signal is 1.16 fold enrichment (6-mer frequency, TF over GST control) with ERF; 1.03 fold enrichment (6-mer frequency, TF over GST control) with ETS2; 1.1 fold enrichment (6-mer frequency, TF over GST control) with SPDEF; 1.16 fold enrichment (6-mer frequency, TF over GST control) with ELF5; 1.14 fold enrichment (6-mer frequency, TF over GST control) in the assay with ETV3; 1.09 fold enrichment (6-mer frequency, TF over GST control) in the assay with ETV6.
